From PubChem
KAT2A inh: qHTS Assay for Inhibitors of GCN5L2 | Histone acetyltransferase KAT2A (Homo sapiens), Q92830 | 0.21% of 390,000 active | GCN5L2 HAT assay, ThioGlo1 CoA-SH fluorescence | Potency, µM (titrated, usually from 58.9 µM), for inactives: at the highest dose activity change, negative = inhibition, usual class: inhibitors; further: potency means the concentration at half of the fitted maximal effect
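GCN5L2 (20nM final) in 50mM HEPES, 0.1mM EDTA pH 7.5, 0.01% Tween-20 was preincubated 15 min at room temperature with compound, then given ThioGlo1 (50uM), H3(1-25) peptide (75uM) and acetyl-CoA (70uM); CoA-thiol fluorescence (Ex340/Em540) was read at 0 and 20 min.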
PI4K2A inh: qHTS for small molecular inhibitors of PI4K2A | 0.13% of 420,000 active | activity change, negative = inhibition, % at 76.9 µM | Phosphatidylinositol 4-kinase type 2-alpha (Homo sapiens), Q9BTU6 | purified PI4K2A, ADP-Glo luminescence, 1 h; stronger effect = lower value; in the data active means activity change below about -50%; inconclusive means mostly about -30% to -49%;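 further: -100% = wells without enzyme as full effect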
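Compounds are screened against recombinant PI4K2A using PI as substrate and ATP, the latter dispensed at 300 microM. Reactions run one hour at ambient temperature before ADP-Glo detection; full inhibition defined by wells lacking enzyme.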
PLK1 PBD block: qHTS for Inhibitors of PLK1-PDB (polo-like kinase 1 - polo-box domain): Primary Screen. 2.8% of 360,000 active. Plk1 PBD binding of FITC phosphopeptide, fluorescence polarization. Potency, µM, for the others: max response, negative = inhibition, most hits filed as inhibitors; further: potency means the concentration at half of the fitted maximal effect; series mostly up to about 57 µM; nearly all actives have a fitted effect of over 65% in size
GLS inh: qHTS for Inhibitors of Glutaminase (GLS); Potency, µM (series often up to 45.5 µM), inactives show at the highest dose activity change, negative = inhibition, actives largely listed as inhibitors; AID 624170, 2012; GLS enzymatic activity, qHTS titration; 0.21% of 410,000 active; further: potency means the concentration at half of the fitted maximal effect
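hKGA in 45 mM KH2PO4 pH 8.2, 0.02% Tween-20 with pin-transferred compounds; 1 mM L-glutamine (stock) plus glutamate oxidase/HRP/Amplex Red coupling added. Fluorescence read initially and after 30 min at RT.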
VDR inh: Inhibitors of the vitamin D receptor (VDR): qHTS; VDR-SRC2-3 peptide fluorescence polarization, 2 h; Potency, µM, inactives show max response, negative = inhibition, actives largely listed as inhibitors; 0.93% of 400,000 active; Vitamin D3 receptor (Homo sapiens), P11473; further: potency means the concentration at half of the fitted maximal effect
Target sequence (P11473 whole entry, looked up): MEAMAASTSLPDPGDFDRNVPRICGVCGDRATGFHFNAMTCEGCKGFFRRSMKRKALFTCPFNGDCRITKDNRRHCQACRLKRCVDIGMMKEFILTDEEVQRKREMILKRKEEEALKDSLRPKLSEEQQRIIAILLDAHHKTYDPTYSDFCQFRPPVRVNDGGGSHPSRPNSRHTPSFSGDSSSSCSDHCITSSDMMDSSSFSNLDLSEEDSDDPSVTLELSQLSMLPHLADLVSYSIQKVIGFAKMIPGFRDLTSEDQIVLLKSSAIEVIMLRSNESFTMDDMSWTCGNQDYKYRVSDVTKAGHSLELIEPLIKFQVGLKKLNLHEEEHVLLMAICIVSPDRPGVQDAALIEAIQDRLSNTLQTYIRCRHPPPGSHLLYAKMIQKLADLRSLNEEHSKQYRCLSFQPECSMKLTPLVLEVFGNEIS
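Two reagent solutions held at 4 deg C in the dark were dispensed, compounds pinned at 23 nl, and the mixture incubated 2 h at room temperature. Read-out: fluorescence polarization of VDR–SRC2-3 peptide binding.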
* = called active by the depositor; u = inconclusive; x = no result given; [ ] = dose if it differs, or a comment. Most compounds without a hit are left out; they make up all but 3.1% or so of the library. Unless noted, the call rests on the fitted dose curve; in most records, active means well fitted curve in the direction sought with a large enough effect; inconclusive means small, poorly fitted or top-dose-only effect, or another doubt; inactive means no such curve, though single readings can be large; an effect the other way counts as inactive or inconclusive. Unless noted, on the % scale 0 is the no-effect control and ±100 the full control effect.

SMILES | KAT2A inh | PI4K2A inh | PLK1 PBD block | GLS inh | VDR inh
O=S(=O)(Nc1cccc(Cl)c1)c1ccc(-n2cccn2)cc1 | -1.3% | -4.8 | -14.1% | 0.7% | -2.3%
N#Cc1c2c(c(-c3ccccc3Cl)[nH]c1=S)CCCC2 | -1.8% | 0.3 | 16.8µM* | u | 3.1%
CNc1nc(OC)nc(N2CCOCC2)n1 | -1.3% | -0.4 | -5.9% | 5.7% | 5.2%
CNC(=O)CCCc1nc(-c2ccccc2Cl)no1 | -3.2%[0.501 µM] | 12.3 | 23.8µM* | -2.2% | -8.4%
CC(=O)Nc1ccc(C(=O)CSc2nnc(-c3ccccc3)n2-c2ccccc2)cc1 | -0.3% | -1.9 | x | -1.3% | 4.0%
COc1ccccc1OCC(=O)Nc1cc(S(=O)(=O)N2CCOCC2)ccc1N1CCCCC1 | -5.9% | -0.3 | 23.8µM* | 23.0% | -24.1%
CC(=O)c1cccc(NC(=O)CC2S/C(=N/N=C/c3ccccc3)NC2=O)c1 (centres undefined) | -12.6% | -2.5 | -4.4% | 2.8% | -13.4%
CCC(=O)NC[C@H](Cc1ccc(OCCc2nc(-c3ccccc3)oc2C)cc1)N/C(C)=C\C(=O)c1ccc(C(F)(F)F)cc1 | -19.5% | x | x | x | 0.1%
COc1ccc(OCC(=O)Nc2c(C(=O)N3CCN(c4ccccc4)CC3)oc3ccccc23)cc1 | -0.4% | 2.9 | x | -11.0% | 7.3%
COc1ccccc1/C=C/C=c1\sc2nc(=O)c(Cc3ccccc3)nn2c1=O | -10.6% | -13.2 | u | 1.9% | u
Cc1nn(-c2ccccn2)c2nc(-c3cccs3)cc(C(=O)N3CCOCC3)c12 | -23.2% | -2.1 | 11.9µM* | -10.1% | u
CCOc1ccc2c(c1)nc(SCC(=O)c1cccs1)n2C | -2.2% | -4.7 | u | -7.1% | u
CCn1nc(C)c(CNC(=O)c2cc(COc3cncc(Cl)c3)on2)c1C | -3.9% | -3.0 | 23.8µM* | 7.9% | u
Cc1ccc(NC(=S)Nn2cnnc2)c(C)c1 | -3.9% | x | x | x | x
O=C(CSc1nc(-c2ccccc2)ns1)N1CCOCC1 | -8.5% | -4.0 | 21.2µM* | -10.3% | -24.7%
COc1ccc(-c2nnc(SCC(=O)NNC(=O)Cc3ccccc3)n2C)cc1OC | -1.4% | 1.1 | 26.7µM* | u | 39.8µM*
Clc1ccc(-n2c(SCc3cccc4ccccc34)nnc2-c2ccccc2)cc1 | x | -4.2 | x | x | x
Cc1ccc2nc(CSc3nnc(NC(=O)COc4ccccc4F)s3)cc(=O)n2c1 | -11.4% | -4.1 | x | 8.8% | 5.4%
COc1ccc(-c2nnc(NC(=O)c3ccc(S(=O)(=O)N4CCCc5ccccc54)cc3)o2)cc1 | -12.4% | -4.1 | 31.6µM* | 14.4% | -8.0%
CCCCN(C)S(=O)(=O)c1ccc2[nH]c(=O)oc2c1 | x | -0.8 | x | x | x
COc1ccc(NC(=O)c2c(NCc3cccc(F)c3)sc3c2CCC3)c(OC)c1 | -2.9% | -3.8 | x | 1.0% | -5.7%
Cc1ccccc1-c1nc(-c2ccccn2)no1 | -9.3% | -50.8* | -4.5% | -9.5% | 11.8%
Fc1ccc(/C=C2\CCCC3=C2Nc2ncnn2C3c2ccc(F)cc2)cc1 (centres undefined) | -11.8% | -23.3 | 23.8µM* | 34.0% | u
CN(C)CC1CCC/C(=C\c2ccc(OC(=O)/C=C/c3ccccc3)cc2)C1=O (centres undefined) | x | 5.3 | u | -4.7% | 79.4µM*
Cc1cccc(C)c1NC(=O)COC(=O)c1cc(=O)c2ccccc2o1 | -3.8% | 6.0 | 21.2µM* | 29.1% | u
SMILES | KAT2A inh | PI4K2A inh | PLK1 PBD block | GLS inh | VDR inh
COc1cc(CNc2ccc(N3CCCC3)cc2)ccc1OCc1ccccc1F | -2.4% | -12.7 | -14.8% | 2.1% | 79.4µM*
Cc1[nH]c(C)c(S(=O)(=O)Nc2cccc(Cl)c2C)c1C(=O)N1CCCCC1 | -5.9% | -2.1 | 29.9µM* | 18.9% | u
CCc1c(C(C)S(=O)(=O)c2ccc(C)cc2)[nH]c(=O)n1-c1ccc(C)cc1 (centres undefined) | 1.5% | 2.2 | 26.7µM* | 7.2% | u
Cc1ccc(/C=C/c2onc(C)c2S(=O)(=O)N2CCC(C(=O)NCc3ccc(C)o3)CC2)cc1 | -3.9% | 0.3 | x | -7.0% | 3.3%
O=C(CSc1nc2c(cnn2-c2ccccc2)c(=O)[nH]1)N1CCOCC1 | -1.7% | -12.4 | 13.4µM* | u | -2.5%
Cc1onc(-c2c(Cl)cccc2Cl)c1C(=O)N[C@H]1C(=O)N2[C@H]1SC(C)(C)[C@H]2C(=O)O | 13.2%[21.4 µM] | x | x | x | -0.3%
CC(=O)Sc1nc(-c2ccccc2)[nH]c1S(=O)(=O)c1ccc(C)cc1 | -16.1% | 0.3 | 2.99µM* | u | u
Cc1cccc(C)c1NC(=O)C(c1ccccc1)N1CCC1=O (centres undefined) | 42.9% | 1.8 | 16.8µM* | 29.2% | u
COc1ccc(C(=O)NCC(=O)O)cc1 | x | -1.8 | 1.6% | -0.4% | 6.8%
Cc1ccc(C)c(NC(=S)c2ccc3ccccc3n2)c1 | -6.0% | -3.2 | 2.9% | 0.9% | -12.1%
O=C1NN(c2ccccc2)C(=O)C1=Cc1ccccc1O | x | 5.3 | 26.7µM* | 23.4% | x
Cc1[nH]n(-c2ccccc2)c(=O)c1C(c1ccccc1[N+](=O)[O-])C(C#N)C#N (centres undefined) | 0.5% | -11.8 | 29.9µM* | -13.0% | 89.1µM*
NC1=NC(=O)C(Cc2ccc(F)cc2)S1 (centres undefined) | -9.2% | 6.6 | 23.8µM* | -2.5% | -15.0%
Cc1sc2nc(CSCC(=O)Nc3ccc(N4CCOCC4)cc3)[nH]c(=O)c2c1C | -12.5% | -5.4 | 29.9µM* | 51.2% | u
CCCCCCCCCCCCCCCC(=O)OC(C)C | -16.4% | 0.6 | x | 7.1% | 2.3%
COc1cccc(CNS(=O)(=O)c2c(C)[nH]c(C)c2C(=O)N2CCCCC2)c1 | -5.7% | 9.6 | 29.9µM* | 20.8% | u
CC(C)(C)OC(=O)N1O[C@H]2C[C@@H]1[C@@H]1[C@@H]2N=NN1C12CC3CC(CC(C3)C1)C2 | -3.3% | -2.2 | -8.3% | -6.2% | -3.0%
Cc1cccc2[nH]c(CCNC(=O)C3CCC(=O)N(CCc4cccc(F)c4)C3)nc12 (centres undefined) | -2.6% | -8.0 | -8.7% | 4.7% | 2.6%
COc1ccc(OCc2ccc(-c3nc(C#N)c(N4CCN(C)CC4)o3)o2)cc1 | -16.0% | -1.9 | x | 1.1% | 0.4%
O=C(COC(=O)C1CCC(=O)N1)Nc1ccc(Oc2ccccc2)cc1 (centres undefined) | -1.1% | -0.7 | -5.0% | 0.3% | 0.5%
COc1ccccc1CNc1ncnc2ccc(-c3ccccc3OC)cc12 | -6.8% | x | x | x | -2.5%
Cc1nc(C(Cl)(Cl)Cl)nc2[nH]ccc(=O)c12 | 20.8% | 2.9 | 26.7µM* | u | 17.8µM*
